Laboratory results published in the supplement of paper PMC8253809.
Several values for one entry are separate records, joined by “and”; a condition that tells them apart may be missing. Equal values may be shown once.

How the values were obtained:
Experiment in all cases: growth inhibition (% activity, log2 RLU normalised to DMSO / staurosporine); higher = more growth inhibition
Conditions in all cases: 33 µM
DIPGX29 = system: DIPGX29 (H3.3 K27M diffuse intrinsic pontine glioma line)
Outline: (§1)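 pHGG cell lines and H9-derived neural stem cells were grown on Geltrex-coated 384-well plates. Approved drugs were added by pin tool at a single final concentration of about 33 μM, in triplicate, for 7 days at 37 °C, 5% CO2. CellTiter-Glo luminescence was log2-transformed and normalised per plate to % activity between solvent and positive control wells. The growth-inhibition value is the median over replicates.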

DIPGX37 = system: DIPGX37 (H3.3 K27M diffuse intrinsic pontine glioma line)
Outline: as §1

DIPGX7 = system: DIPGX7 (H3.3 K27M diffuse intrinsic pontine glioma line)
Outline: as §1

DIPGX9 = system: DIPGX9 (diffuse intrinsic pontine glioma line)
Outline: as §1

HGGX39 = system: HGGX39 (paediatric high-grade glioma line)
Outline: as §1

HGGX6 = system: HGGX6 (H3.3 G34R paediatric high-grade glioma line)
Outline: as §1

HNSC = system: HNSC
Outline: as §1

SUDIPGIV = system: SUDIPGIV (diffuse intrinsic pontine glioma line)
Outline: as §1

SUDIPGVI = system: SUDIPGVI (diffuse intrinsic pontine glioma line)
Outline: as §1

SUDIPGXIII = system: SUDIPGXIII (diffuse intrinsic pontine glioma line)
Outline: as §1

Row | SMILES | growth inhibition (DIPGX29) | growth inhibition (DIPGX37) | growth inhibition (DIPGX7) | growth inhibition (DIPGX9) | growth inhibition (HGGX39) | growth inhibition (HGGX6) | growth inhibition (HNSC) | growth inhibition (SUDIPGIV) | growth inhibition (SUDIPGVI) | growth inhibition (SUDIPGXIII)
1 | COC(=O)C1=C(C)NC(C)=C(C(=O)OCCN2CCN(C(c3ccccc3)c3ccccc3)CC2)C1c1cccc([N+](=O)[O-])c1 (stereo not given) | 5.69% | 6.99% | 4.72% | 4.03% | 8.12% | 5.46% | 73% | 3.75% | 6.07% | 22%
2 | Cc1ccc(Nc2nccc(N(C)c3ccc4c(C)n(C)nc4c3)n2)cc1S(N)(=O)=O | 3.74% and 7.46% | 4.99% and 1.63% | 5% and 10.4% | 3.67% and 7.92% | 6.65% and 10.2% | 5.31% and 11.1% | 4.18% and 9.11% | 4.44% and 6.85% | 5.08% and 5.8% | 3.27% and 1.33%
3 | CNCC[C@H](Oc1cccc2ccccc12)c1cccs1 | 3.5% | 4.35% | 4.07% | 2.42% | 5.92% | 4.8% | 16.9% | 2.42% | 4.44% | -1.12%
4 | CCc1cccc2c3c([nH]c12)C(CC)(CC(=O)O)OCC3 (stereo not given) | 1.41% | 0.479% | 3.29% | 0.48% | 2.3% | 0.44% | 2.88% | -3.78% | 1.87% | 1.77%
5 | CC(C)(OCc1nn(Cc2ccccc2)c2ccccc12)C(=O)O | -3.94% | -1.16% | -1.8% | -2.2% | -3.82% | -4.18% | -2.36% | -3.25% | -2.56% | 0.0548%
6 | COCCc1ccc(OCC(O)CNC(C)C)cc1 (stereo not given) | 0.745% | 0.102% | 1.22% | 2.73% | 2.04% | 1.92% | -0.726% | 0.382% | 2.97% | -0.552%
7 | COC(=O)CCc1ccc(OCC(O)CNC(C)C)cc1 (stereo not given) | 0.107% | 1.63% | 0.0919% | 0.526% | 0.823% | 1.03% | -0.617% | -1.21% | 1.48% | 0.0941%
8 | Nc1ccc(O)c(C(=O)O)c1 | 0.36% | 1.83% | 0.431% | 2.63% | 1.1% | 1.6% | 2.49% | 0.538% | 1.92% | -1.01%
9 | NC(CO)C(=O)NNCc1ccc(O)c(O)c1O (stereo not given) | -0.675% | 0.574% | -0.561% | -0.46% | -0.00682% | 2.73% | -2.22% | -0.604% | 0.203% | -7.46%
10 | CN1CCCC(n2nc(Cc3ccc(Cl)cc3)c3ccccc3c2=O)CC1 (stereo not given) | 3.68% | 2.48% | 4.68% | 2.54% | 7.54% | 3.65% | 0.14% | 1.76% | 0.965% | 2.09%
11 | S=c1[nH]cnc2nc[nH]c12 | 20.1% | 10.9% | 25.3% | 10.6% | 23.2% | 24.2% | 58.1% | 28.8% | 13.4% | 18.8%
12 | C#CC1(O)CCC2C3CCc4cc(OC)ccc4C3CCC21C (stereo not given) | 0.518% | -0.765% | -0.178% | 1.8% | 0.428% | 1.53% | -0.897% | -1.25% | 2.06% | -0.164%
13 | C[C@H](Cn1cnc2c(N)ncnc21)OCP(=O)(O)O | -1.46% | -3.07% | -1.11% | -0.823% | -1.24% | -0.0212% | -0.925% | -2.6% | -0.383% | 0.192%
14 | C[C@@H](O[C@H]1OCCN(Cc2nn(P(=O)(O)O)c(=O)[nH]2)[C@H]1c1ccc(F)cc1)c1cc(C(F)(F)F)cc(C(F)(F)F)c1 | 6.53% | 2.67% | 3.46% | 4.01% | 11.6% | 5.75% | 4.2% | 16.2% | 3.61% | 11.4%
15 | COc1ccc(/C=C/C(=O)Nc2ccccc2C(=O)O)cc1OC | -0.16% | 2.16% | 1.32% | -0.609% | -0.29% | -0.75% | 3.65% | 0.158% | -5.28% | -1.02%
16 | CN1CCN(c2c(F)cc3c(=O)c(C(=O)O)cn(CCF)c3c2F)CC1 | 1.06% | 4.17% | 2.04% | 2.14% | 2.42% | -0.149% | 5.69% | 2.18% | 2.45% | -2.39%
17 | Cc1c(NC(=O)c2cccnc2)c(=O)n(-c2ccccc2)n1C | 2.04% | 3.56% | 2.88% | 1.83% | 2.64% | 2.09% | 2.9% | 1.6% | 5.52% | -1.54%

Row | SMILES | growth inhibition (DIPGX29) | growth inhibition (DIPGX37) | growth inhibition (DIPGX7) | growth inhibition (DIPGX9) | growth inhibition (HGGX39) | growth inhibition (HGGX6) | growth inhibition (HNSC) | growth inhibition (SUDIPGIV) | growth inhibition (SUDIPGVI) | growth inhibition (SUDIPGXIII)
18 | CCCCc1ncc(/C=C(\Cc2cccs2)C(=O)O)n1Cc1ccc(C(=O)O)cc1 | -0.827% | 0.563% | -1.23% | -0.197% | 0.41% | 0.268% | -1.62% | -1.58% | 0.0226% | -13.9%
19 | CCOC(=O)N1CCC(=C2c3ccc(Cl)cc3CCc3cccnc32)CC1 | 2.36% | 3.66% | 1.58% | 1.03% | 1.57% | 1.37% | 5.38% | 3.97% | 1.47% | 0.514%
20 | C=C[C@]1(C)C[C@@H](OC(=O)CS[C@@H]2C[C@H]3CC[C@@H](C2)N3C)[C@]2(C)[C@H](C)CC[C@]3(CCC(=O)[C@H]32)[C@@H](C)[C@@H]1O | 4.15% | 2.94% | 3.25% | 4.84% | 11.9% | 5.9% | 7.78% | 12% | 5.01% | 5.37%
21 | Nc1nc(O)c2ncn(CCC(CO)CO)c2n1 | -0.633% | 1.72% | 0.291% | -0.106% | 0.105% | -0.242% | 0.639% | 0.184% | 1.56% | 0.273%
22 | COc1ccc2c(c1)c(CC(=O)O)c(C)n2C(=O)c1ccc(Cl)cc1 | -3.09% | -0.682% | 0.11% | -3.3% | -3.42% | -2.79% | -3.23% | -6.71% | -7.35% | 2.32%
23 | CN(C)CCCN1c2ccccc2Sc2ccc(C(F)(F)F)cc21 | 1.07% | 1.48% | 0.326% | 0.717% | 3.34% | 0.498% | -0.762% | 2.79% | 0.329% | -5.35%
24 | C#CC1(O)CC[C@H]2[C@@H]3CCC4=CC(=O)CC[C@@H]4[C@H]3CC[C@@]21CC (stereo not given in full) | -0.0424% | 0.475% | -1.66% | 0.691% | 0.0435% | 0.889% | -0.272% | -0.687% | 1.24% | 1.03%
25 | CN(Cc1cnc2nc(N)nc(N)c2n1)c1ccc(C(=O)N[C@@H](CCC(=O)O)C(=O)O)cc1 | 1.2% | 1.21% | 2.57% | 0.922% | 3.95% | 1.8% | 2.32% | -0.562% | 3.38% | 0.468%
26 | COC1C(O)CC(=O)OC(C)CC=CC=CC(OC2CCC(N(C)C)C(C)O2)C(C)CC(CC=O)C1OC1OC(C)C(OC2CC(C)(O)C(O)C(C)O2)C(N(C)C)C1O (stereo not given) | 0.981% | 1.73% | -0.322% | 0.622% | 1.26% | 1.89% | -0.2% | -0.377% | 1.86% | 0.183%
27 | COc1ccc(Cl)cc1C(=O)NCCc1ccc(S(=O)(=O)NC(=O)NC2CCCCC2)cc1 | -0.549% | 1.98% | -0.628% | -1.16% | 1.11% | 0.0176% | 2.28% | 0.343% | 1.26% | -1.12%
28 | C[C@]12CC[C@@H]3c4ccc(O)cc4CC[C@H]3[C@@H]1C[C@@H](O)[C@@H]2O | -2.64% | -2.04% | -1.85% | -3.27% | -3.05% | -3.15% | 1.55% | -0.339% | -10.4% | 1.55%
29 | Cc1ncc(CO)c(CO)c1O | 0.532% | 1.29% | 0.82% | 0.826% | -0.552% | 2.21% | 1.1% | 0.59% | 0.153% | -0.917%
30 | Nc1c2c(nc3ccccc13)CCCC2 | -2.45% | 1.21% | -2.4% | -0.673% | -0.0323% | -0.396% | -4.73% | 1.29% | -2.15% | -0.353%
31 | CC(=O)Nc1ncc([N+](=O)[O-])s1 | -0.525% | -1.35% | -1.25% | -0.952% | 1.46% | 1.88% | -5.25% | -1.68% | -0.127% | 11.8%
32 | OCC(CO)N[C@H]1C[C@](O)(CO)[C@@H](O)[C@H](O)[C@H]1O | -0.323% | 0.847% | -1.4% | 0.186% | 0.139% | -0.0513% | -1.53% | -0.574% | 0.28% | 0.0745%
33 | OCCN1C[C@H](O)[C@@H](O)[C@H](O)[C@H]1CO | 2.17% | 1.74% | 3.33% | 2.76% | 4.58% | 1.44% | 6.31% | 2.25% | 4.59% | 1.39%
